# Screening results deposited in PubChem by National Center for Advancing Translational Sciences (NCATS).
# NIH3T3 tox = Cytotoxic Profiling in NIH 3T3 Cell Line of Diverse Libraries Using Quantitative High-Throughput Screening; NIH 3T3 viability, CellTiter-Glo ATP luminescence, 48-72 h; Potency, µM (titrated, usually from 96.7 µM), inactives show top-dose activity change, negative = cytotoxicity, hits mostly inhibitors; hit rate 4.3% among 94,000; active means well fitted curve in the direction sought with a large enough effect; inconclusive means small, poorly fitted or top-dose-only effect, or another doubt; inactive means no such curve, though single readings can be large; an effect the other way counts as inactive or inconclusive; further: on the % scale 0 is the no-effect control and ±100 the full control effect; nearly all actives have a fitted effect of over 55% in size
#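 ATP-dependent luminescence (CellTiter-Glo) served as the viability signal for NIH 3T3 cells treated with compound for 48 or 72 hr at 37 °C.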
# Luciferase inh = Firefly luciferase inhibition profiling of diverse chemical library using quantitative high-throughput screening; Luciferin 4-monooxygenase (Photinus pyralis), P08659; purified P. pyralis luciferase, luminescence, biochemical; Potency, µM (top dose mostly 115 µM), hits mostly inhibitors; hit rate 2.5% among 76,000; AID 1347043, 2019; active means well fitted curve in the direction sought with a large enough effect; inconclusive means small, poorly fitted or top-dose-only effect, or another doubt; inactive means no such curve, though single readings can be large; an effect the other way counts as inactive or inconclusive; further: on the % scale 0 is the no-effect control and ±100 the full control effect; nearly all actives have a fitted effect of over 65% in size
#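 Luminescence read by CCD imaging after purified firefly luciferase (10nM final) was added to substrate buffer holding 10uM D-luciferin and 10uM ATP, pH 7.5, pre-dosed with compound.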
# hNpr1 antagonist = Natriuretic polypeptide receptor (hNpr1) antagonism - Primary qHTS; Atrial natriuretic peptide receptor 1 (Homo sapiens), P16066; HEK293 hNpr1 GloSensor cGMP, ANP-stimulated luminescence; Potency, µM (top dose mostly 46.3 µM), for the others: at the top dose activity change, negative = inhibition, actives largely listed as inhibitors; hit rate 1.6% among 76,000; AID 1347048, 2019; further: on the % scale 0 is the no-effect control and ±100 the full control effect; nearly all actives have a fitted effect of over 60% in size
#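 Compound pre-incubated 30 min at room temperature on GloSensor-loaded HEK293 cells stably carrying hNpr1 and the pGS-40F cGMP biosensor. Stimulation uses hNppA at 0.1 nM final; luminescence is taken at baseline and 20 min post-agonist.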
# HEK293 tox = Cytotoxic Profiling in HEK 293 Cell Line of Diverse Libraries Using Quantitative High-Throughput Screening; HEK 293 viability, ATP luminescence (CellTiter-Glo), 48-72 h; Potency, µM (series often up to 115 µM), inactives show at the highest dose activity change, negative = cytotoxicity, actives largely listed as inhibitors; hit rate 6.6% among 94,000; AID 1345083, 2018; active means well fitted curve in the direction sought with a large enough effect; inconclusive means small, poorly fitted or top-dose-only effect, or another doubt; inactive means no such curve, though single readings can be large; an effect the other way counts as inactive or inconclusive; further: on the % scale 0 is the no-effect control and ±100 the full control effect; nearly all actives have a fitted effect of over 60% in size
#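 HEK 293 seeded at 250 cells/well receive compound via pintool. After 48 or 72 hr at 37 degree Celsius, 5% CO2 and 95% humidity, CellTiter-Glo is dispensed and luminescence read following 10 min at room temperature.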
# NPR1 antag cnf = Natriuretic polypeptide receptor (hNpr1) antagonism - Confirmation | shares compounds with hNpr1 antagonist | HEK293 hNpr1 cGMP GloSensor luminescence, ANP-stimulated | Potency, µM (top dose mostly 57.6 µM), inactives show at the highest dose activity change, negative = inhibition, hits mostly inhibitors | hit rate 76% among 1,400; further: nearly all actives have a fitted effect of over 70% in size
# NPR2 antag = Natriuretic polypeptide receptor (hNpr2) antagonism - Subtype selectivity assay. shares compounds with hNpr1 antagonist. HEK293 hNpr2 GloSensor cGMP luminescence, CNP-stimulated. Potency, µM (titrated, usually from 57.6 µM), without a hit: top-dose activity change, negative = inhibition, usual class: inhibitors. hit rate 67% among 1,400; further: nearly all actives have a fitted effect of over 70% in size
# Target sequence (P20594 whole entry, looked up): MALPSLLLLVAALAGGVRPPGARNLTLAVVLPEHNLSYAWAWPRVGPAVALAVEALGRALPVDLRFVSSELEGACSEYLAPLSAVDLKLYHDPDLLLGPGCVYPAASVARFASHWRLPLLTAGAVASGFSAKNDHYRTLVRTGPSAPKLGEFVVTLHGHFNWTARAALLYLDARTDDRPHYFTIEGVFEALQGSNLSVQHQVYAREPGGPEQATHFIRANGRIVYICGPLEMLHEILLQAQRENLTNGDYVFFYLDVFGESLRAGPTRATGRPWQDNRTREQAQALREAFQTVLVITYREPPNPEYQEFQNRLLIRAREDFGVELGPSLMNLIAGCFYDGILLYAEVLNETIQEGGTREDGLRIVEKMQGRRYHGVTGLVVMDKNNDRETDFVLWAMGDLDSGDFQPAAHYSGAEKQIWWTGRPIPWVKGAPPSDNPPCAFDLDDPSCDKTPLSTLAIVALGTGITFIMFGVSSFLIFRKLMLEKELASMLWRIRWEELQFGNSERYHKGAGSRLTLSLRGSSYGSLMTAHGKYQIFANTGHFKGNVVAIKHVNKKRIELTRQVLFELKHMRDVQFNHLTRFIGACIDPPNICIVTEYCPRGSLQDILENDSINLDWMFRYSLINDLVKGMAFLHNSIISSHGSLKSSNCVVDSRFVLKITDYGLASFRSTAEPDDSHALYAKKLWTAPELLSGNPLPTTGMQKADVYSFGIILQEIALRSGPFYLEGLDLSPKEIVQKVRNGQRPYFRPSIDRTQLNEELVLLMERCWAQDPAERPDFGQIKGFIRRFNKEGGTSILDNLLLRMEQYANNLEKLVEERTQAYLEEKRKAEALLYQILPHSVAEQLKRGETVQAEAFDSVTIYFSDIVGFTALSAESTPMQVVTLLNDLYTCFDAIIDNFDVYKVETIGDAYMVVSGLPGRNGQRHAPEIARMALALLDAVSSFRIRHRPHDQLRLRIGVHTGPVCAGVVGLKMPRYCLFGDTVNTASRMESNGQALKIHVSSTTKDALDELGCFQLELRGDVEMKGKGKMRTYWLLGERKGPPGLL
# FLuc counter = Natriuretic polypeptide receptor (hNpr1) antagonism - Confirmation firefly luciferase (FLuc) inhibition counterscreen | shares compounds with hNpr1 antagonist | purified FLuc enzyme, luminescence, Km substrate | Potency, µM (doses to about 57.6 µM), for inactives: top-dose activity change, negative = inhibition, actives largely listed as inhibitors | hit rate 0.7% among 1,400; active means well fitted curve in the direction sought with a large enough effect; inconclusive means small, poorly fitted or top-dose-only effect, or another doubt; inactive means no such curve, though single readings can be large; an effect the other way counts as inactive or inconclusive; further: 0% is about no effect
# GloSensor cGMP = Natriuretic polypeptide receptor (hNpr1) antagonism - Counterscreen GloSensor control cell line | shares compounds with hNpr1 antagonist | HEK293 GloSensor cGMP, SNP-stimulated, luminescence | Potency, µM (highest dose often 57.6 µM), without a hit: at the highest dose activity change, negative = inhibition, usual class: inhibitors | hit rate 69% among 1,400; further: on the % scale 0 is the no-effect control and ±100 the full control effect; nearly all actives have a fitted effect of over 70% in size
# Starred values were filed as active, the others as inactive; i = inactive; ? = inconclusive; / = no result shown; [ ] = dose if it differs, or a comment. In the library only some 11% were active in any assay of this set; here they are far more common. Unless noted, the call rests on the fitted dose curve. Potency means the concentration at half of the fitted maximal effect.
SMILES,NIH3T3 tox,Luciferase inh,hNpr1 antagonist,HEK293 tox,NPR1 antag cnf,NPR2 antag,FLuc counter,GloSensor cGMP
Cc1nn2c(c1-c1ccccc1Oc1ccccc1)N(Cc1ccc(C(=O)O)s1)CCC2,32µM*,i,?,32µM*,?,?,1%,?
Cc1nn(Cc2ccccc2)c(C)c1[C@@H]1C=C[C@@H](NC(=O)c2ccc3c(c2)OCO3)C1,?,i,32µM*,28µM*,35µM*,35µM*,-13%[86.2 µM],35µM*
COc1ccc(-c2ccc3nc(-c4ccccc4C)oc3c2)c(OC)c1OC,?,i,-13%,?,/,/,/,/
CCc1noc(CC2CCOC3(CCN(S(=O)(=O)c4ccccc4Cl)CC3)C2)n1 (stereo not drawn),-23%,i,?,?,22µM*,22µM*,-1%,17µM*
O=C(NC1CCN(Cc2ccccc2)CC1)c1cc2n(n1)CC(c1ccc3c(c1)OCO3)OC2 (stereo not drawn),?,i,13µM*,?,22µM*,22µM*,-1%,17µM*
O=C(CCC1CCN(C(=O)c2ccoc2)CC1)N1CCC(Cc2ccccc2)CC1,?,i,-22%,?,?,-27%,-16%,?
FC(F)(F)c1ccc(CN2CCC3(CC2)CC(c2cccnc2)=NO3)cc1,?,i,2.5µM*,?,6.9µM*,11µM*,2%,6.1µM*
CC1(C)[C@H](Cc2cc(COC(=O)c3cccs3)on2)C[C@@H]1NC(=O)c1cccs1,?,i,25µM*,?,35µM*,35µM*,1%[86.2 µM],40µM*
Cc1ccc(NC(=O)N2CCC3(CC2)CC(Cc2nc(-c4ccccc4)no2)CCO3)cc1C (stereo not drawn),?,i,10µM*,?,12µM*,15µM*,-6%,12µM*
O=C(c1ccc(F)c(F)c1)N1CCN(C(=O)c2nnn3c2COC(c2ccc(Cl)cc2)C3)CC1 (stereo not drawn),?,i,13µM*,-46%,22µM*,22µM*,8%,19µM*
CC(C)N1C[C@@H](COC(C)(C)C)[C@H](c2ccccc2)[S+]1(=O)[O-],-20%,/,/,?,/,/,/,/
CC(C)(C)n1ccc(C(=O)N2CCC3(CCC(=O)N(CCCO)C3)CC2)c1,-17%,i,2%,-21%,/,/,/,/
COc1ccc(O)c(CN2CCC(CO)(Cc3ccccc3Cl)CC2)c1,?,i,-12%,?,/,/,/,/
CN1CCC(N[C@@H](Cn2cc(F)c(=O)[nH]c2=O)C(=O)O)CC1,-3%[174 µM],i,4%[70.6 µM],-1%[172 µM],/,/,/,/
COc1ccc(OCC2(C)COc3ccc(C(=O)N(C)CCN(C)C)cc3N2)cc1 (stereo not drawn),?,i,-1%[70.6 µM],-29%[172 µM],/,/,/,/
COCCn1c(=O)n([C@H]2CCCN(C(=O)c3nn(C)c4ccccc34)C2)c2ncccc21,-23%,i,10%,?,/,/,/,/
CCNC(=O)O[C@@H]1CO[C@H]2[C@@H]1OC[C@@H]2Nc1nccc(-c2ccc(-c3ccccc3)cc2)n1,?,i,6.3µM*,10µM*,6.9µM*,14µM*,0%,9.7µM*
O=C(COc1ccc(-c2nnc3n2CCCC3)cc1)Nc1ccc(Cl)cc1,-5%,i,1%,-22%,/,/,/,/
Cc1nc(N2CCC(NC(=O)c3ccc4ccccc4n3)CC2)cc(C(F)(F)F)n1,?,i,10µM*,45µM*,14µM*,14µM*,1%,12µM*
COc1ccc(C2Cn3nnc(C(=O)N4CCN(C(=O)c5ccc(F)cc5)CC4)c3CO2)cc1 (stereo not drawn),-12%,i,?,?,22µM*,?,-1%,22µM*
O=C(Nc1cccnc1)c1nc2c(o1)CCN(CCCc1ccccc1)CC2,?,i,-3%[70.6 µM],?,/,/,/,/
FC(F)(F)c1ccc(N2C3CCC2CN(Cc2ccc(-c4ccccc4)cc2)C3)cc1,-4%,i,0%,i,/,/,/,/
c1ccc(Oc2ccccc2-c2cc3c(cn2)CN(Cc2ccncc2)CCN3)cc1,?,i,-27%[70.6 µM],?,/,/,/,/
CC(=O)N1Cc2ccccc2CC2(CCN(Cc3ccccc3)C2)C1 (stereo not drawn),-4%,/,/,-17%,-21%,-17%,2%,-13%
O=C(c1ccncc1)N1CCC2(CC1)N=C(c1ccccc1)NO2,i,i,4%,7%,/,/,/,/
O=c1n(CCN2CCCC(N[S+](=O)([O-])c3cccc(C(F)(F)F)c3)C2)nc2n1CCCC2 (stereo not drawn),-26%,/,/,-2%,/,/,/,/
CCCCOc1ccc(C(=O)N2CCC[C@H]2c2nc(-c3ccc(OC)cc3)no2)cc1,?,i,?,25µM*,?,-26%,-16%,?
COc1ccc(C(=O)N2CCC(n3cc(-c4nc(C(C)C)no4)nn3)C2)cc1OC (stereo not drawn),-15%,i,0%,-8%,/,/,/,/
CC(C)c1nc(-c2ccc(OC3CCN(C(=O)c4n[nH]c5ccccc45)C3)cc2)no1 (stereo not drawn),?,i,16µM*,28µM*,24µM*,24µM*,0%,19µM*
Fc1ccc(C2Cn3nnc(-c4nc(C5CCCCC5)no4)c3CO2)cc1 (stereo not drawn),-26%,i,?,-9%,12µM*,9.7µM*,-1%,-24%
